Measurements from PubChem BioAssay (NCATS).
Records with an inconclusive call do not appear. Calls of active or inactive are those of the source. Unless noted, calls follow the shape of the dose curve; as a rule, active = well fitted curve in the direction sought with a large enough effect; inconclusive = small, poorly fitted or top-dose-only effect, or another doubt; inactive = no such curve, though single readings can be large; an effect the other way counts as inactive or inconclusive.

How the values were obtained:
[1] = biological target: Lysosomal acid glucosylceramidase (Homo sapiens) (UniProt P04062); experiment: Glucocerebrosidase-p2 (AID 348; in the data active = potency below about 10 µM; also: potency is read from the fitted curve at half-maximal effect); details: purified GBA, blue fluorogenic substrate, 40 min
How it was run: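 Normal human glucocerebrosidase (0.2 nM) with blue fluorogenic substrate (80 uM final) in citrate/phosphate pH 5.9 with 10mM sodium taurocholate, 0.01% tween-20; 40 min RT, NaOH/glycine stop; fluorescence Ex 365/Em 440; AC50 from a titration from 0.6 nM upwards.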

[2] = biological target: Cytochrome P450 1A2 (Homo sapiens) (UniProt P05177); experiment: p450-cyp1a2 (AID 410; calls by dose curve; also: potency is read from the fitted curve at half-maximal effect;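 as to activity change, negative = inhibition: -100% = full effect of reference inhibitor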); details: recombinant CYP1A2, luciferin-ME demethylation, luminescence; series mostly up to 57 µM
How it was run: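 Luminescent demethylation readout: Luciferin-ME (100uM, equal to Km) turned over by 20nM CYP1A2 for 60 min at room temperature after NADPH regeneration addition, following 10 min compound preincubation. Normalization used 57 uM furafylline as full inhibition.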

[3] = NFAT Signaling Pathway (AID 444; active = well fitted curve in either direction with a large enough effect, not every such curve was filed as active;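 also: carbachol stimulus at about its EC50 of 1 µM final; % is scaled to controls: 0 for no effect and ±100 for the full control effect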); details: Jurkat NFAT-bla M1, carbachol, beta-lactamase ratio, 5 h; at 7.69 µM (top of the series) unless noted
How it was run: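 Jurkat cells carrying an NFAT-driven β-lactamase reporter and co-transfected muscarinic M1 receptor were treated with compound plus carbachol (1 uM final, an EC50 level) for 5 h at 37 °C. CCF4 loading followed for 1 h at RT; 460/530 nm ratio gave %activity.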

[4] = Stat Signaling Pathway (AID 446; active = well fitted curve in either direction with a large enough effect, not every such curve was filed as active;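 also: ME-180 cervical cancer cells given 40 pM IL-6 alongside compound; SIE-controlled beta-lactamase reporter measured as 460/530 nm FRET emission ratio; % is scaled to controls: 0 for no effect and ±100 for the full control effect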); details: ME-180 SIE beta-lactamase reporter, IL-6 stimulated, 5 h; at 7.69 µM (top of the series) unless noted
How it was run: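 Emission at 460 and 530 nm (excitation 405 nm) reports SIE-controlled beta-lactamase in ME-180 cells. Cells received compound with 40 pM IL-6 for 5 hrs at 37 C; data scaled between 300 pM IL-6 and 125 nM JAK-inhibitor controls.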

[5] = biological target: Glucocorticoid receptor (Homo sapiens) (UniProt P04150); experiment: GR-GFP Redistribution (AID 450;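 active = compounds whose dose series gives a full or clear partial fitted curve of increased nuclear translocation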; also: potency is read from the fitted curve at half-maximal effect); details: U2OS GR-GFP nuclear translocation, laser cytometry, 2 h
[6] = biological target: Glucocorticoid receptor (Homo sapiens) (UniProt P04150); experiment: GR-EFC Redistribution (AID 451; calls by dose curve; also: potency is read from the fitted curve at half-maximal effect); details: CHO-K1 GR-EFC translocation, beta-gal luminescence, 2 h
How it was run: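 CHO-K1 cells stably expressing nuclear-localized β-gal enzyme acceptor and GR fused C-terminally to the enzyme donor fragment; ligand-driven nuclear translocation restores β-gal by complementation. Compounds titrated up to 46 uM final, 2 h at 37 °C; luminescence read.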

[7] = biological target: Mitogen-activated protein kinase 10 (Mus musculus) (UniProt Q61831); experiment: JNK3 AlphaScreen Assay (AID 530; active = well fitted curve in either direction with a large enough effect, not every such curve was filed as active;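 also: kinase came from lysate of stimulated human HepG2 cells; signal reports phosphorylation of biotinylated GST-cJun 1-79 at Ser73 with 10 µM ATP; % is scaled to controls: 0 for no effect and ±100 for the full control effect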); details: JNK3 lysate, c-Jun phosphorylation; series mostly up to 57.1 µM
How it was run: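 Phosphorylation of biotinylated GST-cJun(1-79) at Ser73 is measured by AlphaScreen proximity luminescence. Enzyme is JNK3 in HepG2 lysates activated with interleukin-1beta and tumor necrosis factor alpha; ATP is 10 uM final.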

[8] = biological target: 3',5'-cyclic-AMP phosphodiesterase 4B (Homo sapiens) (UniProt Q07343); experiment: qHTS Assay for Inhibitors of PDE-IV (AID 607; active = well fitted activation curve with a large enough effect in the main read-out, with a control signal flat, not every such curve was filed as active; also: % of control where 0% means no effect); details: HEK293 ACTOne CNG channel cells, membrane potential fluorescence; series mostly up to 22.9 µM
How it was run: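 The readout is membrane depolarisation from a cAMP-sensing CNG channel, detected with a potential dye at ex 535/em 590. Cells were HEK293-derived (endogenous PDE-IV) at 1000 cells/well, titrated up to 22.9 uM final.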

[9] = biological target: Cytochrome P450 3A4 (Homo sapiens) (UniProt P08684); experiment: qHTS Assay for Activators of Cytochrome P450 3A4 (AID 885); details: recombinant CYP3A4, Luciferin-PPXE luminescence, 60 min; series mostly up to 57.1 µM; also: nearly all actives have a fitted effect of over 65% in size
How it was run: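 Activators are scored by enhanced luminescence from CYP3A4 conversion of luciferin-PPXE (25uM, equal to KM) to luciferin, after 60 min at RT with an NADPH-regenerating system.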

[10] = qHTS Assay for Identification of Small Molecule Agonists for Hypoxia Response Element Signaling Pathway (AID 914; active = well fitted activation curve with a large enough effect in the signal ratio, with a control signal flat, not every such curve was filed as active; the % refers to the signal ratio; also: potency is read from the fitted curve at half-maximal effect; as to activation: % of control where 0% means no effect); details: ME-180 HRE-bla reporter, beta-lactamase ratio, CoCl2, 17 h; activation: stronger effect = higher value
How it was run: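 Reporter activity (beta-lactamase, CCF4 460nm/530nm ratio) in HRE-bla ME-180 cells is recorded after 17 h compound exposure with EC50 CoCl2 at 37 degrees Celsius. AC50 values come from titration data.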

[11] = qHTS Assay for Lipid Storage Modulators (AID 1519; calls by dose curve); details: Drosophila S3 cells, BODIPY lipid droplet/cell ratio, laser cytometry, cells loaded with oleic acid; for activity change, negative = inhibition: at 57.5 µM (top of the series)
How it was run: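 Cells seeded at 5,000 per well were treated with compounds over a concentration series and loaded with oleic acid (400 uM, as added). Lipid droplet fluorescence (488 nm excitation, 500-530 nm channel) was read by laser-scanning cytometry and normalized to 20 uM Triacsin C.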

[12] = biological target: Dual specificity protein kinase CLK4 (Homo sapiens) (UniProt Q9HAZ1); experiment: qHTS Assay for Inhibitors of CDC-like Kinase 4 (Kinase-Glo Assay) (AID 1770); details: recombinant Clk4, Kinase-Glo ATP depletion luminescence; series mostly up to 66.7 µM; also: nearly all actives have a fitted effect of over 65% in size; also: potency is read from the fitted curve at half-maximal effect
How it was run: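 Recombinant human Clk4 (25 nM) phosphorylated RS repeat peptide (100 uM) with 1 uM ATP in Tris pH 7.5/MgCl2/EGTA/DTT/Triton buffer for 4.5 h at room temperature. Residual ATP was quantified by Kinase-Glo luciferase luminescence.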

[13] = biological target: Dual specificity protein kinase CLK4 (Homo sapiens) (UniProt Q9HAZ1); experiment: qHTS Assay for Inhibitors of CDC-like Kinase 4 (ADP-Glo Assay) (AID 1771); details: recombinant CLK4, ADP-Glo luminescence; series mostly up to 80 µM; also: nearly all actives have a fitted effect of over 70% in size; also: potency is read from the fitted curve at half-maximal effect
How it was run: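 ADP production was read by ADP-Glo luminescence after residual ATP depletion, following 1 h room-temperature reaction of 25 nM Clk4, 1 uM ATP and 100 uM RS peptide with MgCl2, EGTA, DTT and Triton X-100.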

[14] = biological target: Dual specificity protein kinase CLK4 (Homo sapiens) (UniProt Q9HAZ1); experiment: qHTS Assay for Inhibitors of CDC-like Kinase 4 (ADP-FP Assay) (AID 1795); details: Transcreener ADP fluorescence polarization; series mostly up to 50 µM; also: nearly all actives have a fitted effect of over 60% in size; also: potency is read from the fitted curve at half-maximal effect
How it was run: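 Recombinant human Clk4 (6.25 nM) phosphorylated RS repeat peptide (100 uM) with 1 uM ATP in Tris pH 7.5/MgCl2/EGTA/DTT/Triton buffer for one hour. ADP was quantified by Transcreener competitive fluorescence polarization against an ADP calibration curve.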

[15] = biological target: Ubiquitin carboxyl-terminal hydrolase 1 (Homo sapiens) (UniProt O94782); experiment: Inhibitors of USP1/UAF1: Pilot qHTS (AID 504865); details: purified USP1/UAF1, Ub-rhodamine cleavage fluorescence; series mostly up to 54.9 µM;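 also: rhodamine fluorescence freed from ubiquitin-rhodamine substrate followed over time; top concentration of the series differs between compounds; % is scaled to controls: 0 for no effect and ±100 for the full control effect; nearly all actives have a fitted effect of over 35% in size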
How it was run: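 USP1/UAF1 complex (1nM) preincubated with compound 15 min at room temperature, then Ub-Rho substrate (150nM final) added. Fluorescence read kinetically at 480/540 nm, 6 reads every 60 seconds. Buffer: 50mM HEPES pH 7.8, 0.5mM EDTA, 0.1 mg/ml BSA, 1mM TCEP, 0.01% Tween-20.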

[16] = Primary qHTS for small molecule stabilizers of the endoplasmic reticulum resident proteome: Secreted ER Calcium Modulated Protein (SERCaMP) assay (AID 1508630); details: SH-SY5Y GLuc-SERCaMP (Gaussia luciferase released on ER calcium loss) secretion, thapsigargin, luminescence; series mostly up to 38.4 µM; also: % is scaled to controls: 0 for no effect and ±100 for the full control effect
How it was run: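 The SH-SY5Y reporter protocol was run at 3 concentrations up to 38.3 uM (primary) or 11 concentrations (follow-up): 16 h compound, 100 nM thapsigargin for 4 h, then extracellular luciferase luminescence.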

[17] = AP1 Signaling Pathway (AID 357; active = well fitted curve in either direction with a large enough effect, not every such curve was filed as active); details: ME-180 (cervical carcinoma) AP-1-bla reporter, EGF-induced, beta-lactamase ratio, 5 h; at 7.69 µM (top of the series) unless noted
How it was run: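 Read-out was the 460nm/530nm emission ratio (excitation 405nm) after CCF4 loading for 2.5 hours at room temperature. Cells carried an AP-1-driven beta-lactamase reporter, were stimulated with EC50 EGF plus compound for 5 hours, and AC50 values came from titrations.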

[18] = measured here: cell count channel max response
[19] = measured here: lipid channel max response

Chain of Glucocorticoid receptor (Homo sapiens) (P04150 whole entry, looked up, the tested form may be a part): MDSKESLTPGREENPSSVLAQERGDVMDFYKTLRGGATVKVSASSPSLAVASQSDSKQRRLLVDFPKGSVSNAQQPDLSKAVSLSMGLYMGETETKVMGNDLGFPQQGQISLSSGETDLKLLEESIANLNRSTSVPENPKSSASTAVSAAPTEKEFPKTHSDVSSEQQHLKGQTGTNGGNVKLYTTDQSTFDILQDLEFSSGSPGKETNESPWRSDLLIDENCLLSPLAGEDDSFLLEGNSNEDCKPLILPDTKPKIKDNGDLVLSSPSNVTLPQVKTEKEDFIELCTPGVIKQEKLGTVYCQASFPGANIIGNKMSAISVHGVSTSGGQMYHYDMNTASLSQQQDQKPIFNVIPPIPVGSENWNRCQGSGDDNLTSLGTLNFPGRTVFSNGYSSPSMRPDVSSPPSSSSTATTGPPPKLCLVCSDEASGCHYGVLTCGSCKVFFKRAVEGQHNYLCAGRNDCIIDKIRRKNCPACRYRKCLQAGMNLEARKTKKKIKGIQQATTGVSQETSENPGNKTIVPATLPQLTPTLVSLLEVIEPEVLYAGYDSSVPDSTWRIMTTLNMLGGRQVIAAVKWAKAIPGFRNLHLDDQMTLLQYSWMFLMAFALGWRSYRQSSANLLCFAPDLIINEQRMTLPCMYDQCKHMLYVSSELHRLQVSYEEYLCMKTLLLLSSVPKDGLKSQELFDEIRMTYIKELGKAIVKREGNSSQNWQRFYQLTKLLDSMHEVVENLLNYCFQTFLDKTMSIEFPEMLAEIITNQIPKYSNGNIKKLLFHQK
Chain of 3',5'-cyclic-AMP phosphodiesterase 4B (Homo sapiens) (Q07343 whole entry, looked up): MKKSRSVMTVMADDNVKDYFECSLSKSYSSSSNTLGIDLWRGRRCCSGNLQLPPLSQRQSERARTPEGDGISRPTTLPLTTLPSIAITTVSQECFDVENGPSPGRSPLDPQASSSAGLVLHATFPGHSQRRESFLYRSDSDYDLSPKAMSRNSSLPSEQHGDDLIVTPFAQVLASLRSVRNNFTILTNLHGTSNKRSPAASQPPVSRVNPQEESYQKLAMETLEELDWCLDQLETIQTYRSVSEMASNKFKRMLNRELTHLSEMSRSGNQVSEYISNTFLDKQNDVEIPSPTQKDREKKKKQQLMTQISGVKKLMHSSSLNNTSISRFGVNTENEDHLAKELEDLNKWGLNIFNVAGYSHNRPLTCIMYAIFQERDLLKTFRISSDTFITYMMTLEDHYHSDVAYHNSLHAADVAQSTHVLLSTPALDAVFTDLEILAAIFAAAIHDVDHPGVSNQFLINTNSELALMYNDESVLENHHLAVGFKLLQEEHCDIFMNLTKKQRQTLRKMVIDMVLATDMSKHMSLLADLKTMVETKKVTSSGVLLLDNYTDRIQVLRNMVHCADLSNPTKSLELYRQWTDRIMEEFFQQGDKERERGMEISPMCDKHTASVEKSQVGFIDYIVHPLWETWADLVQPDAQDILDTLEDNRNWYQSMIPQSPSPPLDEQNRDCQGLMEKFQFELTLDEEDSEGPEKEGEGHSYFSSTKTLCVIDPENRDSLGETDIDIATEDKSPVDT
Chain of Lysosomal acid glucosylceramidase (Homo sapiens) (P04062 whole entry, looked up): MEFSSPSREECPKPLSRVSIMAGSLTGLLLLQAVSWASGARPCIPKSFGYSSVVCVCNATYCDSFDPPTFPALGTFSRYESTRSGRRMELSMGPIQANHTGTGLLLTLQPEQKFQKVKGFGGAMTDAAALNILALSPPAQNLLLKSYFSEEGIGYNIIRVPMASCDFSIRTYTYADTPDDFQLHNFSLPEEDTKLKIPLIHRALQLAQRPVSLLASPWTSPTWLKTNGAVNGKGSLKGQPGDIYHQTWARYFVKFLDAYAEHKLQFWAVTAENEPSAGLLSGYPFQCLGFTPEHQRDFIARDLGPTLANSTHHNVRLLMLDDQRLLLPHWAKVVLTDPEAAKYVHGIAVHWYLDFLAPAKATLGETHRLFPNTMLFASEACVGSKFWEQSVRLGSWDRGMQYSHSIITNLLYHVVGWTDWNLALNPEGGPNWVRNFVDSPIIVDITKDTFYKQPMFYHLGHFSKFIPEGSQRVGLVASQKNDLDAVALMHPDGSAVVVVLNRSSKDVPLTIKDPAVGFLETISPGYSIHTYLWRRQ
Chain of Ubiquitin carboxyl-terminal hydrolase 1 (Homo sapiens) (O94782 whole entry, looked up): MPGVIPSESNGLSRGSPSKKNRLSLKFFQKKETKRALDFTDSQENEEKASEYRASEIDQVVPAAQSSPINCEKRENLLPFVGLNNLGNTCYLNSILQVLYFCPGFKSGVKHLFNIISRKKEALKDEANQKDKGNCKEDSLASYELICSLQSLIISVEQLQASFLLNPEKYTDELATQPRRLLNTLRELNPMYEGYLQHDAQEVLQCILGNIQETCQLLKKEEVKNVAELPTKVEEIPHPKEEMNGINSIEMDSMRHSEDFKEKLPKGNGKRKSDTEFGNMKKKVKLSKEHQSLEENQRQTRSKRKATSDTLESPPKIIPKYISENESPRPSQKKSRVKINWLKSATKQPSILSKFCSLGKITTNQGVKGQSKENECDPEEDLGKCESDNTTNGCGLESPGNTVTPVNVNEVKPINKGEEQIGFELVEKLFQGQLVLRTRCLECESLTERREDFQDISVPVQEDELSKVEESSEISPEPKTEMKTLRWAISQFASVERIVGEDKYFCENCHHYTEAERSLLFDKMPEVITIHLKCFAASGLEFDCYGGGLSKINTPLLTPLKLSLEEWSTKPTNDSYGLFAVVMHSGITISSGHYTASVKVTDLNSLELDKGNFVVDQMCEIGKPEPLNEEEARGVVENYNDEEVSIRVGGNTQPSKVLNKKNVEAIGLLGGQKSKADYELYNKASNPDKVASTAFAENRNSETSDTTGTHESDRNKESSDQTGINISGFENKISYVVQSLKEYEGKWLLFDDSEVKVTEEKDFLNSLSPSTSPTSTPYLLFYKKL
Chain of Dual specificity protein kinase CLK4 (Homo sapiens) (Q9HAZ1 whole entry, looked up): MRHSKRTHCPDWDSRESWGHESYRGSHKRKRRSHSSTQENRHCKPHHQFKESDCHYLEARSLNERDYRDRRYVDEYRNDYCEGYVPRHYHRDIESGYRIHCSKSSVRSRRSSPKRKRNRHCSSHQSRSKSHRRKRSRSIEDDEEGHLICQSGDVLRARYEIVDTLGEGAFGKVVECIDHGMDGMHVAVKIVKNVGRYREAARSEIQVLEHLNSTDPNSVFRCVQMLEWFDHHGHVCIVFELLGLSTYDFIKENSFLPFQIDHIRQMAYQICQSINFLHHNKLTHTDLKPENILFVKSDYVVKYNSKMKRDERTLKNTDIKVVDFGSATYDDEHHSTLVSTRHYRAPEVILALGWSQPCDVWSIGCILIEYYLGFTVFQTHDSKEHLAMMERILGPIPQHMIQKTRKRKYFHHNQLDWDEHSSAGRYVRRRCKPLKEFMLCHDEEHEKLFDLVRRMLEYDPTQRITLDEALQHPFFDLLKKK
Chain of Cytochrome P450 1A2 (Homo sapiens) (P05177 whole entry, looked up): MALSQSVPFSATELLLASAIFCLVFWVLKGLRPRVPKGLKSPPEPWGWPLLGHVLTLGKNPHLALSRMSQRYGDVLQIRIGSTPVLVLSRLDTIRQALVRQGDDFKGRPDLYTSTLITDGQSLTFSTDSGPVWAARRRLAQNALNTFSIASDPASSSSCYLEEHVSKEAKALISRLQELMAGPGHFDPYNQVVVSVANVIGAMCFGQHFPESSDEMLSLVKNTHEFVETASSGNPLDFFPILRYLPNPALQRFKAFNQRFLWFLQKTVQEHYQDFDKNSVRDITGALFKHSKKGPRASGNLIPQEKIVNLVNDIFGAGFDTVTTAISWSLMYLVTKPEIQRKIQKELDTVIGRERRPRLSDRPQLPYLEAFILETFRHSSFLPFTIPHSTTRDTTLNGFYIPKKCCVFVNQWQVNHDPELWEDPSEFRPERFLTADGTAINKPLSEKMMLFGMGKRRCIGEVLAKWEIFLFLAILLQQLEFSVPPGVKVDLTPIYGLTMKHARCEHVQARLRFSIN
Chain of Cytochrome P450 3A4 (Homo sapiens) (P08684 whole entry, looked up): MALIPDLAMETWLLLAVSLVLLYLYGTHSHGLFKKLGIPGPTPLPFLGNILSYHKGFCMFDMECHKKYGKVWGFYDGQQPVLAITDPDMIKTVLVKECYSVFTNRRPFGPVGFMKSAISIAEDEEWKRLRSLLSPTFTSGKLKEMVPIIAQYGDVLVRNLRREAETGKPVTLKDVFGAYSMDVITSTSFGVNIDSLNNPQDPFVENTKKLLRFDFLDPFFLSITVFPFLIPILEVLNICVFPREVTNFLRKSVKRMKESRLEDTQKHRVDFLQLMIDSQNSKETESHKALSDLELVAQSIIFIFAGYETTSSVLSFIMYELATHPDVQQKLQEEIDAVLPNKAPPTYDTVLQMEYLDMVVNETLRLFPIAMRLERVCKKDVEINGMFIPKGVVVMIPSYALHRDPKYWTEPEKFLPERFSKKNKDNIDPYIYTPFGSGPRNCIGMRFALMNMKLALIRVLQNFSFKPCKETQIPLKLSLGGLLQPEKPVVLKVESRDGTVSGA

CCNc1ncc2ncc(=O)n(Cc3cccs3)c2n1
active: Potency [2] 2 µM | Potency [12] 3.16 µM | Potency [13] 5.62 µM | Potency [14] 5.01 µM
16.4%: max response [11, 19]
inactive: Potency [1] > 11.4 µM | activity change, negative = inhibition [3] -8.48% | activity, negative = inhibition [4] -24.4% | Potency [5] > 9.22 µM | Potency [6] > 46 µM | outcome [7] | Potency [8] | Potency [9] | activation [10] -28.8% | activity change, negative = inhibition [11] 5.21% | Potency [15] | Potency [16]
12.7%: max response [11, 18]

Cc1noc(C)c1-c1cc(N2CCNCC2)ncn1
8.99%: max response [11, 19]
1.52%: max response [11, 18]
inactive: Potency [1] > 11.4 µM | activity change, negative = inhibition [17] -3.92% | activity change, negative = inhibition [3] 7.79% | activity, negative = inhibition [4] 5.3% | Potency [5] > 46 µM | Potency [6] > 46 µM | outcome [7] | Potency [8] | activity change, negative = inhibition [11] 5.16% | Potency [12] | Potency [13] | Potency [14] | Potency [16]

COc1ccc(-c2nc3cnc(Nc4ccccc4)nc3n(Cc3cccs3)c2=O)cc1
23.8%: max response [11, 18]
inactive: Potency [1] > 11.4 µM | activity change, negative = inhibition [17] 19.7% | activity change, negative = inhibition [3] 23.4% | Potency [5] > 9.22 µM | Potency [6] > 46 µM | outcome [7] | Potency [8] | activity change, negative = inhibition [11] 0.81% | Potency [12] | Potency [13] | Potency [14] | Potency [15] | Potency [16]
23.5%: max response [11, 19]
active: Potency [10] 3.16 µM

COc1cccc(Cn2c(=O)c(-c3cccc(C#N)c3)nc3cnc(N4CCN(C)CC4)nc32)c1
24.1%: max response [11, 19]
active: Potency [10] 3.16 µM
21.5%: max response [11, 18]
inactive: Potency [1] > 11.4 µM | Potency [2] | Potency [5] > 9.22 µM | Potency [6] > 46 µM | outcome [7] | Potency [8] | Potency [9] | activity change, negative = inhibition [11] 2.54% | Potency [12] | Potency [13] | Potency [14] | Potency [15] | Potency [16]

COc1cccc(Cn2c(=O)c(-c3cc(F)cc(F)c3)nc3cnc(N(C)C)nc32)c1
18.8%: max response [11, 19]
19.9%: max response [11, 18]
inactive: Potency [1] > 11.4 µM | Potency [2] | Potency [5] > 9.22 µM | Potency [6] > 46 µM | outcome [7] | Potency [8] | activity change, negative = inhibition [11] -0.73% | Potency [12] | Potency [13] | Potency [14] | Potency [15] | Potency [16]
active: activity, negative = inhibition [4] 91.4% [activator] | Potency [10] 0.398 µM
